Sampled rows, rich in hits. Any-hit rate of the full collection: about 2%.
A3A deaminase – APOBEC3A ssDNA deaminase inhibitors, primary screen, selectivity assay for APOBEC3G inhibitor project, biochemical, FAM/TAMRA oligo cleavage fluorescence; actives 0.41% (n = 330,000); DNA dC->dU-editing enzyme APOBEC-3A (Homo sapiens), P31941; inhibition, % at 20 µM; recombinant A3A, FAM/TAMRA ssDNA deamination fluorescence;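 active = at least 40% inhibition at 20 µM here, with at most 30% in a related deaminase screen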
NPR1 activator – GC-A stimulated cGMP production enhancers – HEK293 GC-A cells, cGMP TR-FRET, EC30 ANP, primary screen. AID 1671463, 2021. actives 0.14% (n = 370,000). activation, % at 10 µM. Atrial natriuretic peptide receptor 1 (Homo sapiens), P16066. 0% at EC30 ANP, 100% saturating ANP; in the data active = activation above about 40%
Neddyl block – inhibitors of cullin neddylation, primary screen, biochemical, TR-FRET, uHTS, NAE and Ubc12 | inhibition, % at 25 µM | actives 0.58% (n = 360,000) | AID 651699, 2012; in the data active = inhibition above about 36%
APOBEC3G inh – APOBEC3G DNA deaminase inhibitors, primary screen, biochemical, fluorescence, single-stranded DNA substrate, uHTS; recombinant A3G, ssDNA deamination FAM/TAMRA fluorescence; inhibition, % at 20 µM; DNA dC->dU-editing enzyme APOBEC-3G (Homo sapiens), Q9HC16; actives 0.28% (n = 330,000); AID 493012, 2011;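 active = inhibition of at least 40% at 20 µM, with no more than 30% in the related APOBEC3A deaminase screen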
PfG6PD inh – PfG6PD enzyme inhibitors, primary screen, biochemical, fluorescence intensity, uHTS | inhibition, % at 20 µM | glucose-6-phosphate dehydrogenase-6-phosphogluconolactonase (Plasmodium falciparum 3D7) | actives 0.78% (n = 350,000) | PfGluPho enzyme, NADPH resazurin-diaphorase fluorescence | AID 504690, 2011;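 active = inhibition reaching at least a set limit at 20 µM in the primary screen, cut at about 59% in these data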
GC-B act – human GC-B receptor activators, primary screen, HEK293 GC-B cells, cGMP TR-FRET, EC30 CNP; Atrial natriuretic peptide receptor 2 (Homo sapiens), P20594; 0% at EC30 CNP, 100% saturating CNP; actives 0.11% (n = 370,000); activation, % at 10 µM;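 active = activation at 10 µM reaching about 35% in either raw or pattern-adjusted values, limit read from the data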
Target sequence (P20594 whole entry, looked up): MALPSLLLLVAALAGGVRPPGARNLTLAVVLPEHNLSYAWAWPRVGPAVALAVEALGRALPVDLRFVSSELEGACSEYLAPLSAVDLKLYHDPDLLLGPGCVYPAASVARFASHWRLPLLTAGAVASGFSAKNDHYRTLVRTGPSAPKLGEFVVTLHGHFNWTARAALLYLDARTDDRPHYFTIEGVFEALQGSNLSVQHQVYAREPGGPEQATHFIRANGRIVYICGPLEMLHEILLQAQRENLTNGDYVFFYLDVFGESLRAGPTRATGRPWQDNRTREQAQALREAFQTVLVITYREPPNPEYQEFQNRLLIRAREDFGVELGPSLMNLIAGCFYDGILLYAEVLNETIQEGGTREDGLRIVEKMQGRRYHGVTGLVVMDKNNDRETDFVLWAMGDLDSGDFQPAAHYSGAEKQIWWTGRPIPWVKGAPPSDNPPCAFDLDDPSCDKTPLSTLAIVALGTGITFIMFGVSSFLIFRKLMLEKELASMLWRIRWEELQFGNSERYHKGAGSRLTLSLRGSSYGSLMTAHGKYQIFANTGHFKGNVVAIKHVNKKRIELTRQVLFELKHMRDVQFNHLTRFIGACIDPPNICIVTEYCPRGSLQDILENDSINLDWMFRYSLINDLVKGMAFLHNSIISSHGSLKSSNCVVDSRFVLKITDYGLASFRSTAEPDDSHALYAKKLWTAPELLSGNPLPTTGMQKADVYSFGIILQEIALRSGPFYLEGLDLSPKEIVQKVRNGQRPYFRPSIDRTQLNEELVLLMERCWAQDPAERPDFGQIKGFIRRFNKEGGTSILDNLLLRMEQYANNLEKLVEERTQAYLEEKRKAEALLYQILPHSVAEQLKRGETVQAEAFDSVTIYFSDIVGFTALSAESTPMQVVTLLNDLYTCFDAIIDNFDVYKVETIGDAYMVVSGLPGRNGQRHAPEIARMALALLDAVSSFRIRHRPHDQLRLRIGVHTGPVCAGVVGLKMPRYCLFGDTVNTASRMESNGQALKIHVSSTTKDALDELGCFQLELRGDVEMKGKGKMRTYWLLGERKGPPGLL
PfGluPho conf – PfG6PD inhibitors, hit retest, confirmation, biochemical, fluorescence intensity, single concentration. shares compounds with PfG6PD inh. recombinant PfGluPho, NADPH-diaphorase-resazurin fluorescence. inhibition, % at 20 µM. actives 34% (n = 2,400). AID 504753, 2011;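 active = inhibition of at least 50% at 20 µM in any single replicate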
Diaphorase 10uM – diaphorase inhibitors and chemical oxidizers, confirmation, counter-screen for P. falciparum G6PD inhibitor project, biochemical, fluorescence intensity, 10 µM NADPH; shares compounds with PfG6PD inh; diaphorase-coupled resazurin reduction, NADPH 10 uM; inhibition, % at 20 µM; actives 39% (n = 820); AID 504862, 2011;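 active = average inhibition reaching 50% or more with the compound at 20 µM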;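 also: resorufin red fluorescence formed as diaphorase reduces resazurin using NADPH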
Diaphorase 30uM – diaphorase inhibitors and chemical oxidizers, confirmation, counter-screen for P. falciparum G6PD inhibitor project, biochemical, fluorescence intensity, 30 µM NADPH. shares compounds with PfG6PD inh. Diaphorase/resazurin coupled assay, resorufin fluorescence. inhibition, % at 20 µM. actives 29% (n = 820);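 active = inhibition averaging 50% or more, tested at 20 µM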
A number is an active result; . = inactive; / = no result given.

SMILES	A3A deaminase	NPR1 activator	Neddyl block	APOBEC3G inh	PfG6PD inh	GC-B act	PfGluPho conf	others
Cc1ccc2nc(-c3ccc4c(c3)OCCO4)cn2c1	.	.	/	.	109.0	.	58.3	Diaphorase 10uM=73.5;Diaphorase 30uM=61.5
COc1ccc(C=Nn2c(-c3ccc(F)cc3)n[nH]c2=S)cc1OCc1ccccc1	/	.	/	/	/	.	/
O=[N+]([O-])c1ccc(-c2c[nH]c(=S)[nH]2)cc1	.	.	.	.	64	.	.
CC(Sc1cnc2ccccc2n1)C(=O)O (stereo unspecified)	.	.	.	.	.	.	/
O=C(CSc1cccc2cccnc12)N/N=C/c1ccc(F)cc1	.	.	/	.	84.7	.	64.9	Diaphorase 10uM=61.1;Diaphorase 30uM=53.8
CCn1cc(C(=O)NN)c(=O)c2cc(F)c(N3CCN(C)CC3)cc21	.	.	.	.	.	.	/
O=C(Nc1cccc(Br)c1)c1cc2ccccc2o1	.	.	.	.	97.2	.	.
O=C(NCC1CCN(C(=O)C(=O)c2cccs2)CC1)c1cccnc1	/	.	/	/	/	.	/
Cc1cc(/C=C2\Cc3ccccc3C2=O)c(C)n1-c1ccccc1	.	.	/	.	59.3	.	.
C[C@H](CO)N1C[C@H](C)[C@@H](CN(C)S(=O)(=O)c2ccc(F)cc2)Oc2ncc(Br)cc2C1=O	/	.	/	/	/	.	/
COc1cc(N=Cc2c(CO)cnc(C)c2O)cc(OC)c1OC	.	.	/	.	63.3	.	68.3	Diaphorase 10uM=.;Diaphorase 30uM=.
COC(=O)[C@]12C[C@H](CC(=O)NCc3ccc(C)o3)C(=O)N(CCc3ccc(OC)c(OC)c3)C1=C[C@H](C(C)C)O[C@@H]2C1CC1	/	.	/	/	/	.	/
S=c1[nH]nc(-c2cccs2)n1/N=C/c1c(Cl)cccc1Cl	.	.	.	.	.	.	/
O=C1C(F)=CC(COC(c2ccccc2)(c2ccccc2)c2ccccc2)OC1n1cc(F)c(=O)[nH]c1=O (stereo unspecified)	/	.	.	/	59.0	.	.
COc1ccc(-n2cnc(=S)[nH]c2=S)cc1	/	.	.	/	75	.	.
O=C(NC1CCCc2ccccc21)c1ccccc1 (stereo unspecified)	.	.	.	.	.	.	/
CC(C)CN1C(=O)N2CCc3ccccc3C2CS1(=O)=O (stereo unspecified)	/	.	/	/	/	.	/
Cc1ccc(S(=O)(=O)N(C)[C@H]2C[C@H]3c4[nH]c5cccc(-c6ccccc6)c5c4CCN3C(=O)[C@H]2[C@H](C)O)cc1	/	.	/	/	/	.	/
Cc1cc(C=C2C(=O)c3ccccc3C2=O)c(C)n1-c1ccc(C(=O)O)cc1	.	.	.	.	100.2	.	73.0	Diaphorase 10uM=53.8;Diaphorase 30uM=61.0
COCCCN1C(=O)[C@H](CC(=O)N2CCN(C(=O)C3CC3)CC2)[C@]2(C(=O)OC)CCCCC=C12	/	.	/	/	/	.	/
O=S(=O)(Nc1c(O)ccc2ccccc12)c1ccccc1	.	.	.	.	75	.	52	Diaphorase 10uM=.;Diaphorase 30uM=.
O=C(Nc1ccc(Cl)cc1)c1ccc(-n2cncn2)c([N+](=O)[O-])c1	.	.	.	.	83.7	.	.
Cc1nc2cc(NC(=O)c3ccc(Br)s3)ccc2s1	.	.	.	.	67.4	.	.
CCOc1ccc(-n2cc(-c3ccc(OC)c(OC)c3)[nH]c2=S)cc1	.	.	.	.	66	.	.
O=S(=O)(NNc1ncc(C(F)(F)F)cc1Cl)c1ccc(F)cc1F	.	.	.	.	64.8	.	.
SMILES	A3A deaminase	NPR1 activator	Neddyl block	APOBEC3G inh	PfG6PD inh	GC-B act	PfGluPho conf	others
O=C(CCC(=O)OCC(=O)c1ccc(-c2ccccc2)cc1)Nc1cccc2cccnc12	.	.	.	.	.	.	/
Cc1ccccc1-n1c(-c2ccc(Br)o2)n[nH]c1=S	.	.	.	.	.	.	/
O=C1C2C(C(=O)N1/N=C/c1ccc([N+](=O)[O-])o1)C1C=CC2C12CC2 (stereo unspecified)	.	.	.	.	.	.	/
O=C(CN1CCN(c2ccc([N+](=O)[O-])cc2)CC1)c1ccccc1	.	.	.	.	.	.	/
Cc1cccc(Cc2c(C)[nH]c(=O)c(C#N)c2C)c1	.	.	.	.	.	.	/
O=C(c1cc(-c2ccncc2)nc2ccc(Cl)cc12)N1CCN(Cc2ccc3c(c2)OCO3)CC1	.	.	.	.	.	.	/
Cc1cc(C)cc(C(=O)OCCCN(C)C2CN(Cc3cn(Cc4ccccc4C(F)(F)F)nn3)S(=O)(=O)C2)c1 (stereo unspecified)	/	.	/	/	/	.	/
CCOC(=O)c1c(C)[nH]c(C)c1C(=O)COC(=O)c1cc2ccccc2cc1O	.	.	.	.	103	.	.
CCOC(=O)c1ccc(-n2c(N)c(C(=O)NCc3ccco3)sc2=S)cc1	.	.	.	.	83	.	.
c1ccc(OCc2nnc3n2N=C(c2ccccc2)CS3)cc1	.	.	.	.	100	.	58	Diaphorase 10uM=.;Diaphorase 30uM=.
COc1ccc(C(=O)Nc2nnc(S(=O)(=O)N3CCC(C)CC3)s2)cc1OC	.	.	.	.	.	.	/
Cc1ccc(S(=O)(=O)Nc2ccccc2N=Cc2ccc([N+](=O)[O-])cc2[N+](=O)[O-])cc1	/	.	.	/	83.7	.	.
CC(=O)N1CCN(c2ccc(NC(=O)c3ccc4c(c3)OCCO4)cc2Cl)CC1	.	.	.	.	67	.	.
Cc1ccc(CSC2=NCCN2S(=O)(=O)c2ccc(C)cc2)cc1	/	.	.	/	.	.	/
O=C(Nc1ccccc1C(=O)Nc1ccccc1C(=O)O)c1ccccc1	.	.	.	.	.	.	/
CSc1ccc(C2Nc3cccc4cccc(c34)N2)cc1	.	.	.	.	64	.	.
Oc1c(Br)cc(/C=N/Nc2nncc3ccccc23)cc1Br	.	/	/	.	63	/	.
N#Cc1ccc(-c2nc3ccc(Br)cn3c2Cc2ccccc2)cc1	/	.	.	/	89	35	.
CC(=O)Nc1ccc(NS(=O)(=O)c2ccc3c(c2)n(C)c(=O)n3C)cc1	.	.	.	.	.	.	/
CCOc1cc(/C=N/O)cc(Br)c1OCc1ccc(Cl)cc1	.	.	.	.	76.3	.	.
O=S(=O)(NNc1ncc(C(F)(F)F)cc1Cl)c1ccccc1	.	.	.	.	.	.	/
Cc1c(C(=O)OCC(=O)N2CCC(C)CC2)oc2ccccc12	.	.	.	.	.	.	/
